Laboratory results as given in PubChem BioAssay (NCI).
The panel holds about 83,000 compounds, 20% with a hit somewhere; the sample as a whole holds those more often.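 Cell lines were cultured in 96-well plates, exposed to a single compound concentration, and assessed for percent growth 48 hours later.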 Values without a mark were called inactive. The source made the active and inactive calls. Rule for the calls: active = growth percent below 10; inactive = the rest.

How the values were obtained:
Assay in all cases: NCI-60 one-dose screen, 48 h (100 = growth as untreated, 0 = no growth, -100 = all killed)
Conditions in all cases: 10 µM
[1] = test system: SR leukemia
[2] = test system: RPMI-8226 leukemia
[3] = test system: OVCAR-8 ovarian
[4] = test system: OVCAR-4 ovarian
[5] = test system: SK-OV-3 ovarian
[6] = test system: IGROV1 ovarian
[7] = test system: OVCAR-3 ovarian
[8] = test system: HS 578T breast
[9] = test system: NCI/ADR-RES ovarian
[10] = test system: OVCAR-5 ovarian

Structure (SMILES) | growth [1] | growth [2] | growth [3] | growth [4] | growth [5] | growth [6] | growth [7] | growth [8] | growth [9] | growth [10]
CC(=O)Oc1ccccc1C(=O)Oc1ccc(C(=O)/C=C/c2ccncc2)cc1 | 7.37% (active) | 13.6% | 30.8% | 59.9% | 96.7% | 22.3% | 19.5% | 32.8% | 63.5% | –
C/C(=C\c1ccc(O)cc1O)c1ccc2ccc(O)cc2[o+]1 | 20.2% | 65.7% | 9.36% (active) | 74.4% | 103% | 47.8% | 28.7% | 90.2% | 22.1% | –
COc1cc(OC(F)(F)F)ccc1C(=O)Nc1sc2c(c1C#N)CCC(=O)C2 | – | 51.7% | 93% | 62.1% | 81.2% | 112% | 112% | 75.9% | 75.1% | 138%
COc1ccc(/C=C/C(=O)c2ccc(NC(=O)CN3C(=O)NC(C)(c4ccccc4)C3=O)cc2)cc1 (stereo not drawn) | 61.6% | – | 93.3% | 78.3% | 106% | 90.3% | 78.2% | 81.3% | 102% | 102%
O=C(CNc1nc(-c2ccccc2)cs1)Nc1ccc([N+](=O)[O-])cc1 | 10.8% | 11.7% | 17.7% | 18% | 53.9% | 16.6% | 13.1% | 21.8% | -20.4% (active) | –
C=C1CCC2C3(C)COC(c4cc(F)cc(F)c4)OC3CCC2(C)C1C/C=C1/C(=O)OCC1O (stereo not drawn) | 7.75% (active) | 14.1% | -83.1% (active) | -11% (active) | 25% | -49.8% (active) | -76.9% (active) | -24.1% (active) | -11.1% (active) | –
O=C(CN1CCN(c2ncnc3c2cnn3-c2ccccc2)CC1)Nc1nncs1 | -28.9% (active) | -16.6% (active) | -21.4% (active) | 13.6% | 28.1% | -41.8% (active) | – | 3.92% (active) | -32.6% (active) | –
Cc1ccc(CNC(=O)Cc2ccc3c(c2)CN(C2CCC(=O)NC2=O)C3=O)cc1 (stereo not drawn) | 38.7% | 30.3% | 1.57% (active) | 0.757% (active) | 18.4% | 2.34% (active) | 6.03% (active) | -15.4% (active) | -8.37% (active) | –
CN(C)c1ccc(/C=C/C(=O)c2ccc(NC(=O)CN3C(=O)NC(C)(c4ccccc4)C3=O)cc2)cc1 (stereo not drawn) | 42.7% | – | 67.1% | 55.4% | – | 86.7% | 61.7% | – | 86.6% | 86%
Cc1cc(C)nc(NS(=O)(=O)c2ccc(N/C(N)=N/c3nccc(-c4cccs4)n3)cc2)n1 | 92.3% | 87% | 101% | 93.6% | 84.4% | 72.6% | 107% | 77.7% | 101% | –
O=C(CNc1nc(-c2ccccc2)cs1)Nc1ccc(Br)cc1 | -18.8% (active) | -5.37% (active) | -5.23% (active) | -49.9% (active) | 8.41% (active) | -75.4% (active) | -77.7% (active) | – | -16.7% (active) | –
COc1ccc(-c2cc(C(=O)N=Nc3c(O)[nH]c4ccccc34)c3ccccc3n2)cc1 | 22.8% | – | -28.6% (active) | -36.7% (active) | 80.9% | -62.5% (active) | -93.2% (active) | – | -14.4% (active) | 18.2%
C=CCn1c(SCC(=O)Nc2ccc(C(=O)/C=C/c3ccccc3)cc2)nnc1-c1c[nH]c2ccccc12 | – | 2.87% (active) | 64.7% | 61.9% | 86.8% | 42% | 41.4% | 70.5% | 85.4% | 102%
Cc1cc(C)nc(NS(=O)(=O)c2ccc(N/C(N)=N/c3nccc(-c4ccccc4)n3)cc2)n1 | 53.8% | 60.8% | 77.7% | 67.3% | 52.9% | 38.9% | 86.8% | 48.1% | 84.5% | –
CC1(c2ccccc2)NC(=O)N(CC(=O)Nc2ccc(C(=O)/C=C/c3ccccc3)cc2)C1=O (stereo not drawn) | 14.4% | – | 65.1% | 60.9% | 121% | 61.7% | 37.7% | 71.5% | 87.5% | 89.2%
CC1(c2ccccc2)NC(=O)N(CC(=O)Nc2ccc(C(=O)/C=C/C=C/c3ccccc3)cc2)C1=O (stereo not drawn) | 15.2% | – | 45% | 68.7% | 120% | 86.5% | 47.1% | 57.6% | 82.7% | 84.1%
CSc1nc(-c2cccc(C)c2)c2cc(-c3ccccc3)n(C)c2n1 | 11.7% | – | 25.2% | 31.5% | 69% | 34.3% | -32.4% (active) | 9.16% (active) | -19.6% (active) | 49.6%
CCOc1ccc(Nc2nc3ccccc3nc2Nc2ccc(OCC)cc2)cc1 | 42.2% | 18.5% | 58.3% | 52.7% | – | 55% | 22.5% | 107% | 65% | –
COc1cc(/C=C/C(=O)c2ccc(NC(=O)CN3C(=O)NC(C)(c4ccccc4)C3=O)cc2)cc(OC)c1OC (stereo not drawn) | 5.93% (active) | – | 10.4% | 32.9% | 112% | 26.7% | -6.99% (active) | 39.3% | 102% | 34.6%
COc1cccc(-c2nn(-c3ccccc3)cc2-c2ccnc(NCCCNC(=O)Nc3ccc(F)cc3)c2)c1 | – | -27.4% (active) | 11.1% | 22.8% | 3.71% (active) | 15.8% | 28.4% | -3.48% (active) | -35.6% (active) | 27.1%
Cc1ccc(-c2cc(C(=O)N=Nc3c(O)[nH]c4ccccc34)c3ccccc3n2)cc1 | 5.31% (active) | – | -15.8% (active) | 1.61% (active) | 91.2% | 60.1% | -65.7% (active) | 12.4% | -16.9% (active) | 69.4%
Cc1ccc(CSc2nc(Cl)c(C#N)c(-c3ccc(F)cc3)n2)cc1 | – | 58.5% | 83.8% | 81.6% | 88.3% | 95.8% | 86.3% | 86.7% | 72.4% | 94.1%
O=C(CS(=O)(=O)c1oc(-c2ccc(Cl)cc2)nc1S(=O)(=O)c1ccccc1)N1CCCC1 | – | -13.8% (active) | -31.8% (active) | -90.1% (active) | 97.9% | 74.4% | -90.1% (active) | 60.2% | 9.98% (active) | -51.4% (active)
Cc1cc(C(F)(F)F)ccc1C(=O)Nc1sc2c(c1C#N)CCC(=O)C2 | -9.8% (active) | 2.68% (active) | -9.16% (active) | -39.7% (active) | -18.9% (active) | -5.43% (active) | -48.2% (active) | -7.86% (active) | -24.8% (active) | –
CC1(c2ccccc2)NC(=O)N(CC(=O)Nc2ccc(C(=O)/C=C/c3ccc(Br)cc3)cc2)C1=O (stereo not drawn) | 15.5% | – | 41.3% | 43.3% | 94.3% | 61.6% | 27.4% | 53.4% | 79.8% | 76%
CCOc1ccc(/C=N/NC(=O)Cn2nc(Cc3ccccc3)c3onc(C)c3c2=O)cc1 | 78.1% | 76.2% | 5.16% (active) | 10.6% | -5.84% (active) | 38.5% | 14.7% | -12.7% (active) | 16.1% | –
O=C(Nc1cccc(C(F)(F)F)c1)c1cncc(C#Cc2cnc3ccc(N4CCOCC4)nn23)c1 | -1.17% (active) | – | 3.84% (active) | 12.7% | 3.44% (active) | 1.76% (active) | -23.6% (active) | -22.4% (active) | -24% (active) | –
Cc1ccc(C(=O)NNC(=O)CSc2nc3ccccc3c(=O)[nH]2)cc1 | 73% | 105% | 97.8% | 104% | 116% | 102% | 103% | 97.5% | 101% | –
O=C(Nc1cccc(C(F)(F)F)c1)c1cncc(C#Cc2cnc3cccnn23)c1 | 9.35% (active) | – | 41% | 64.9% | 83.6% | 41.6% | 43.7% | 45.7% | 16.6% | –
